Screening results as filed in PubChem.
MCF10A rereplic = inducers of DNA re-replication in MCF 10A breast cells; Potency, µM (top dose mostly 46.1 µM), for inactives: at the highest dose activity, positive = re-replication, hits mostly activators; AID 624296; MCF 10A DNA re-replication, Hoechst nuclear intensity, 48 h; 350,000 tested, 2.9% active; also: % of control where 0% means no effect; nearly all actives have a fitted effect of over 50% in size
KB-V1 cytotox = KB-V1 MDR subline cytotoxicity. KB-V1 MDR cells viability, CellTiter-Glo, 72 h. Potency, µM (highest dose often 46.1 µM), actives largely listed as cytotoxic. 400,000 tested, 3.4% active. AID 1347076; also: % is scaled to controls: 0 for no effect and ±100 for the full control effect; nearly all actives have a fitted effect of over 60% in size
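Compound-treated KB-V1 multidrug-resistant cells, 72 h, 37 degrees C; viability by CellTiter-Glo. Fitted qHTS curves give the values.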
SW480 rerep = induces DNA re-replication in SW480 colon adenocarcinoma cells | SW480 DNA re-replication, Hoechst DNA content imaging, 48 h | Potency, µM (series often up to 46.1 µM), inactives show top-dose re-replication activation, most hits filed as activators | 340,000 tested, 1.8% active; also: % of control where 0% means no effect; nearly all actives have a fitted effect of over 55% in size
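Per well, 250 cells were exposed to pinned compound for 48 hr. Nuclear DNA was visualised with Hoechst (40 min, 37 C) and total object intensity recorded by fluorescence scanning.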
HT1080NT lethal = kills 2HG-producing HT-1080-NT fibrosarcoma cells; AID 686970; HT-1080-NT fibrosarcoma viability, CellTiter-Glo ATP luminescence, 48 h; Potency, µM (series often up to 46.1 µM), for the others: at the top dose activity, negative = less viability, actives largely listed as cytotoxic; 360,000 tested, 1.6% active;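 also: NT is the 2HG producing partner of a matched IDH1 knockdown line; 0% = DMSO-treated cells and -100% = media-only wells without cells; nearly all actives have a fitted effect of over 55% in size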
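Read-out is CellTiter-Glo luminescence after 10 minutes at room temperature, following 48 hours' compound treatment of HT-1080-NT cells (750 cells/well, RPMI, 5% FBS, 37 degrees C).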
KB-3-1 tox = KB-3-1 parental cell cytotoxicity | KB-3-1 viability, CellTiter-Glo ATP luminescence, 72 h | Potency, µM (titrated, usually from 46.1 µM), hits mostly cytotoxic | 400,000 tested, 1.4% active | AID 1347075; also: % is scaled to controls: 0 for no effect and ±100 for the full control effect; nearly all actives have a fitted effect of over 60% in size
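KB-3-1 cells, DMEM (no phenol red) + 10% FBS; compound by pin transfer, 72 h, 37 °C. Readout: CellTiter-Glo luminescence after 10 min. Data normalized, curve-fitted.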
HT1080 IDH1KD tx = HT-1080 IDH1 knockdown cell toxicity (counter line) | HT-1080 IDH1 knockdown viability, ATP luminescence, 48 h | Potency, µM (doses to about 46.1 µM), for inactives: at the highest dose activity, negative = toxicity, hits mostly cytotoxic | 360,000 tested, 2% active | AID 686971;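 also: 0% = DMSO wells and -100% = cell-free medium wells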
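IDH1KD HT-1080 cells, 750/well, RPMI + 5% FBS; compound pinned after 2 h settling; 48 h, 37 °C; CellTiter-Glo luminescence; % activity normalised to DMSO and no-cell wells; curves fitted, classed by r2 and efficacy.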
* hit, by the source's call; i = inactive; ? = inconclusive; . = no result shown; [ ] = another dose, or the depositor's remark. An excerpt weighted towards active compounds, which were near 8% of everything screened. Calls follow the shape of the dose curve; as a rule, active = well fitted curve in the direction sought with a large enough effect; inconclusive = small, poorly fitted or top-dose-only effect, or another doubt; inactive = no such curve, though single readings can be large; an effect the other way counts as inactive or inconclusive. Potency is read from the fitted curve at half-maximal effect.

SMILES	MCF10A rereplic	KB-V1 cytotox	SW480 rerep	HT1080NT lethal	KB-3-1 tox	HT1080 IDH1KD tx
Cc1ccc2nc(-c3ccc(C#N)cc3)c(Cc3cccc(Cl)c3)n2c1	.	i	.	?	i	26µM*
COc1ccccc1NC(=O)CCc1nc(-c2ccccc2F)no1	0%	?	5%	-1%	i	0%
Cc1cc(C)c2c(N)c(-c3nc4ccccc4[nH]3)sc2n1	?	i	27%[9.22 µM]	-21%	i	-6%
O=c1c2cnn(-c3ccccc3)c2ncn1Cc1ccccc1	-1%	21µM*	-10%	-8%	i	-17%
Cc1ccc(/C=N/NC(=O)c2cc(C3CC3)nc3ccccc23)o1	5.8µM*	?	21µM*	?	?	5.8µM*
O=C(Nc1ccc2c(c1)OCCO2)c1ccc2nccnc2c1	7.3µM*	i	1%	-1%	i	-6%
CCCCNC(=O)c1ccc2c(c1)N(C)C(=O)c1ccccc1S2	12%	i	12%	-10%	i	9%
CCC1=NN(C(=O)C(=O)Nc2ccccc2OC)C(O)(C(F)(F)F)C1 (stereo not drawn)	?	i	-2%	2.8µM*	i	1.4µM*
Cc1nn(CC(=O)NCc2ccc(N(C)C)cc2)c(=O)c2nn(-c3ccccc3)c(C)c12	.	?	.	.	i	.
CCCNc1c(NS(=O)(=O)c2ccc(C3CCCCC3)cc2)c(=O)oc2ccccc12	12µM*	i	?	-5%	i	-2%
Cc1cc(C)cc(NC(=O)Cn2nnc3ccccc3c2=O)c1	24%	i	-16%	-11%	i	1%
O=C(OCC1CCCO1)c1ccc2c(c1)N(Cc1ccccc1)C(=O)c1ccccc1S2(=O)=O (stereo not drawn)	.	i	.	.	i	.
CCOc1ccc(C(=O)Nc2cccc3ncccc23)cc1Br	0.58µM*	i	64%	-4%	i	0%
COc1ccc(CNC(=O)c2ccc3c(c2)CCN3S(=O)(=O)c2ccc(C)cc2)cc1	.	i	.	.	i	.
O=C(NCc1ccco1)C1CC(c2ccccc2C(F)(F)F)=NO1 (stereo not drawn)	46%	i	-16%	-5%	i	-4%
O=C1[C@H]2CCCC[C@H]2C(=O)N1CCCCN1CCN(c2nsc3ccccc23)CC1	?	i	?	23µM*	?	?
Cc1ccc(-c2csc(/C=C3\SC(C)C(=O)N3CC(=O)Nc3ccccc3F)n2)cc1 (stereo not drawn)	18µM*	?	-3%	17%	i	12%
Cc1ccc2[nH]c(=O)c(CN(Cc3ccccc3)Cc3nnnn3C3CCCC3)cc2c1	1%	23µM*	-3%	5%	i	-4%
CC(C)Cn1c(-c2ccccc2Cl)nc2ccccc21	.	i	.	.	i	.
N=c1c(C(=O)NCc2ccc(F)cc2)cc2c(=O)n3ccccc3nc2n1Cc1ccco1	6.5µM*	?	?	3%	i	-17%
Cc1ccc(N(CC(=O)Nc2ccc(F)c(Cl)c2)S(=O)(=O)c2c(C)noc2C)cc1	12µM*	18µM*	9%	?	?	?
COc1ccc(-c2csc(N(CCCN(C)C)C(=O)c3ccccc3C)n2)cc1	0%	i	?	?	i	?
CCNC(=O)c1c(NC(=O)Cc2coc3cc(C)cc(C)c23)sc2c1CCCC2	.	i	.	.	i	.
O=C(OCc1ccccc1Cl)c1ccc(-c2nnn(Cc3ccccc3Cl)n2)cc1	.	i	.	.	i	.
CC(C)CCNC(=O)C1CCC(Cn2c(=O)c3sccc3n(CC(=O)NC(C)C)c2=O)CC1 (stereo not drawn)	.	i	.	.	i	.
COC(=O)c1ccc(CO/N=C(\NC(C)=O)c2nonc2NC(C)=O)cc1	-6%	i	-4%	2%	i	9%
